Screening data as filed in PubChem BioAssay.
Only some compounds are listed: those with a hit (about 2.4% of all), similar ones and a draw of the others.
D2 PAM-1: human D2 receptor positive allosteric modulation; P14416; DiscoveRx D2 beta-arrestin cells, luminescence, 90 min; 100% = 57 uM dopamine signal; potentiation, % (no concentration beside the values); actives 0.23% (n = 360,000); AID 624464; in the data active means potentiation above about 50%
Target sequence (P14416 whole entry, looked up): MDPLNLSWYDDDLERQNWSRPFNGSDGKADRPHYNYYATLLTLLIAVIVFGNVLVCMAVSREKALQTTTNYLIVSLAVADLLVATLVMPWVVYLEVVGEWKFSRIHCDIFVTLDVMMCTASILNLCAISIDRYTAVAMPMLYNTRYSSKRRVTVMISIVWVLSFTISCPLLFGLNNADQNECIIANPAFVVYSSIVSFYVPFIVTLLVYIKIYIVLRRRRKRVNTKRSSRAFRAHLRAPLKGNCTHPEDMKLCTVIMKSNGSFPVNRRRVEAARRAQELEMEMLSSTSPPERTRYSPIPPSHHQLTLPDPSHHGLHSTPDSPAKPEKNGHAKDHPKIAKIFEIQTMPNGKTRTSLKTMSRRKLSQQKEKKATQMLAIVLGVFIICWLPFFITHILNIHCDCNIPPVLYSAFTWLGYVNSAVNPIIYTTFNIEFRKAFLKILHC
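PathHunter D2 cells, attached overnight at 37 deg C, received compound in DMSO plus dopamine at EC20 (50 nM final) for 90 min at 37 deg C. Beta-arrestin recruitment was read as luminescence after 1 h with detection reagent at ambient temperature.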
D2 ag-1: agonists of human D2 dopamine receptor (beta-arrestin); activation, % (test concentration not listed); AID 624465; actives 0.084% (n = 360,000); P14416; DiscoveRx PathHunter D2 beta-arrestin, luminescence, 90 min; 100% = 57 uM dopamine signal; in the data active means activation above about 40%
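Agonist mode: compounds alone added to overnight-plated D2 PathHunter cells for 90 min at 37 C, with 57 uM final dopamine (EC100) defining full response. Beta-arrestin recruitment detected by chemiluminescent reagent, read after 1 h at ambient temperature.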
D2 antagonist: antagonists of human D2 dopamine receptor. actives 2% (n = 340,000). inhibition, % at 10 µM. HEK293 TREx D2 cells, calcium flux, dopamine EC80. P14416. AID 485344; in the data active means inhibition above about 30%; inactive means below that, where a call was filed
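Measurement of antagonist activity uses fluorescent calcium dye in inducible HEK293 T-REx D2 cells: 10 s baseline, compound addition with 180 s read, EC80 dopamine addition with a further 180 s read.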
D2 ag-2: activates the human D2 dopamine receptor. activation, % at 2 µM. HEK293 T-REx D2 cells, calcium flux agonist mode. actives 0.53% (n = 340,000);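 active means activation over 3 SD above normal in the single-dose calcium agonist read, cut at about 30% in these data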
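Tetracycline-induced HEK293 Trex cells with D2 receptor force-coupled to calcium signaling, plated overnight at 30 C and loaded with no-wash calcium dye. Calcium flux read kinetically for 180 s after compound addition; responses flag agonists.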
D2 PAM-2: positive allosteric modulators of human D2 dopamine receptor. P14416. HEK293 T-REx D2, calcium flux, EC20 dopamine potentiation. potentiation, % at 10 µM. actives 0.34% (n = 340,000). AID 485347;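 active means potentiation over 3 SD above the plate norm, cut at about 30% in these data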
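Using a no-wash calcium dye in inducible, force-coupled HEK293 Trex cells expressing D2, we tracked fluorescence each second for 180 s after compound, then for 180 s after EC20 dopamine to detect augmented signalling.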
Numbers stand for hits; 0 = inactive; - = not tested or not shown.

SMILES | D2 PAM-1 | D2 ag-1 | D2 antagonist | D2 ag-2 | D2 PAM-2
N#Cc1ccccc1Cn1c(=O)n(CCCC(=O)NCc2ccc3c(c2)OCO3)c(=O)c2sccc21 | - | - | - | 0 | 0
CCN(CC)c1ccc(C(=O)NCc2ccc3c(c2)CCN3C(=O)c2ccc(F)cc2)cc1 | - | - | - | 0 | 0
Cc1ccc(CNC(=O)Cn2cnc3cc([N+](=O)[O-])ccc3c2=O)cc1 | 54 | 0 | 0 | 0 | 0
O=C(c1ccccc1)N1CCN(CC(O)COc2cccc3ccccc23)CC1 (stereo not given) | 0 | 0 | 0 | 0 | 0
COc1ccccc1N1CC(C(=O)Nc2nc(C)cs2)CC1=O (stereo not given) | 0 | 0 | 0 | 0 | 0
CCN1CCN(C(=O)c2cccc(OC3CCN(S(=O)(=O)N(C)C)CC3)c2)CC1 | 0 | 0 | 0 | 0 | 36
O=C(CN1C(=O)S/C(=C\c2cccs2)C1=O)Nc1ccc(C(=O)O)c(O)c1 | 0 | 0 | 40 | 0 | 0
COc1ccc(-c2nc(CSCC(=O)N3CCc4ccccc4C3)c(C)o2)cc1OC | 0 | 0 | 45 | 0 | 0
CC(=O)c1cccc(NC(=O)Cn2c(=O)c(CNc3ccc(C)cc3)cc3cc4c(cc32)OCCO4)c1 | - | - | - | 0 | 0
CCOC(=O)CC1C(=O)NCCN1c1nc2c(C)cccn2c(=O)c1/C=C1\SC(=S)N(CC(C)C)C1=O (stereo not given) | - | - | 0 | 32.6 | 0
COCC1CCN(Cc2cn(-c3ccccc3F)nc2-c2cc(C)sc2C)CC1 | 0 | 0 | 73.5 | 0 | 0
Cc1c(C(=O)NCCCN2CCCC2=O)oc2ccc(S(=O)(=O)N3CCOCC3)cc12 | 0 | 0 | 44.3 | 0 | 0
C=CCNC(=O)c1onc(CSc2ccc(F)cc2)c1C(=O)O | 0 | 0 | 0 | 0 | 0
C=CCNC(=O)c1onc(CSc2ccccc2)c1C(=O)O | 0 | 0 | 31.8 | 0 | 0
COc1cc(C(=O)NCc2ccc3c(c2)CCN3C(=O)c2ccncc2)cc(OC)c1OC | - | - | - | 0 | 0
COC(=O)[C@@]1(Cc2ccc(F)cc2)[C@H]2c3cc(C(=O)N4CCCC4)n(CCc4ccc(O)c(O)c4)c3C[C@H]2CN1C(=O)c1ccccc1 | - | - | 96 | 87 | 0
O=C(CCc1nc(-c2ccccc2)no1)Nc1cccnc1 | 0 | 0 | 57.9 | 0 | 0
C=CCn1c(COc2ccc(F)cc2)nnc1SC(C)C(=O)NCC1CCCO1 (stereo not given) | 0 | 0 | 61 | 0 | 0
COc1ccc(NC(=S)N2CCN(c3ccccn3)CC2)cc1 | 0 | 0 | 0 | 0 | 0
Cc1ccc(N2CCN(C(=O)C3CCN(c4ncnc5c4nc4n5CCCCC4)CC3)CC2)c(C)c1 | - | - | - | 0 | 0
CC1(NC(=O)c2cccc(S(=O)(=O)N3CCCc4ccccc43)c2)CCS(=O)(=O)C1 (stereo not given) | 0 | 0 | 0 | 0 | 0
O=C(/C=C/c1ccccc1)Nc1cc(-c2nc3ccccc3o2)ccc1Cl | - | - | - | 0 | 0
Cc1ccc(COC(=O)c2cccc(S(=O)(=O)N3CCCCCC3)c2)cc1 | 0 | 0 | 42.9 | 0 | 0
COC(=O)C(C)n1cnc2c(nnn2-c2ccccc2)c1=O (stereo not given) | 0 | 0 | 31 | 0 | 0
CCn1cc(S(=O)(=O)N2CCN(Cc3cccc(Cl)c3)CC2)cn1 | 0 | 0 | 34 | 0 | 0
SMILES | D2 PAM-1 | D2 ag-1 | D2 antagonist | D2 ag-2 | D2 PAM-2
CCOc1ccc(Nc2nc(N)c(C(=O)c3ccccc3Cl)s2)cc1 | - | - | - | 0 | 0
Cc1cccc(N2CCN(C(=O)c3c4c(nc5ccccc35)C(=O)N(C3CCCCC3)C4)CC2)c1C | - | - | - | 0 | 0
CCOc1ccc(-n2c(Cc3cc(=O)[nH]c(=O)[nH]3)nnc2SCC)cc1 | 0 | 0 | 40 | 0 | 0
COc1cc(OC)c(NC(=O)CCCn2nc(C)c3sc4ccccc4c3c2=O)cc1Cl | - | - | - | 0 | 0
CCOC(=O)C(C)n1cnc2c(nnn2-c2ccccc2)c1=O (stereo not given) | 0 | 0 | 0 | 0 | 0
CCOc1cc(/C=N/NC(N)=O)cc(Br)c1OCC(=O)Nc1ccccc1C | 53 | 0 | 0 | 0 | 0
CCOc1ccccc1CNC(=O)c1cccc(NC(=O)c2nsc3ccccc23)c1 | - | - | - | 0 | 0
Cc1[nH]nc2c1C1(CCOCC1)C(C#N)=C(N)O2 | 0 | 0 | 0 | 0 | 0
COc1cccc(NC(=O)Cn2c(=O)n(CCCCC(=O)NCc3ccccc3Cl)c(=O)c3ccccc32)c1 | - | - | - | 0 | 0
CCCN(CCC)c1ccc(/C=C/c2ccc3cc(OCC)ccc3n2)cc1 | 0 | 0 | 0 | 38 | 0
